# Results: ChEMBL document CHEMBL3988442, “University of Dundee, Small-Polar-MMV Screening Library” (2021)
# The campaign covered roughly 69,000 compounds. About 1,000 (1.4%) showed an effect of 50% or more. For the sample, strong results were picked, then their nearest neighbours and some compounds at random.
# System: Leishmania donovani
# Experiment: Leishmania intramacrophage assay
# Assay type: functional, organism-based
# Parameters: scale not given: in the data most compounds retested in dose-response had high values
smiles,measurement,setting,value
CCn1ncc(S(=O)(=O)N[C@@H]2CCC[C@@H](n3ccnc3)[C@@H]2O)c1C,Percent Effect,"30.3 µM, […]",16.74%
NCCC(=O)N1CCC2(CC1)CN(C(=O)c1ccc(Cl)cc1)CCO2,Percent Effect,"30.3 µM, […]",0.3697%
Cc1ccc(C(=O)N2CCC3(CCCC3)CC2)c(=O)[nH]1,Percent Effect,"30.3 µM, […]",27.16%
Cc1ccc(C(=O)N2CCC3(CCCCC3)C2)c(=O)[nH]1,Percent Effect,"30.3 µM, […]",56.07%
Cc1ccc(C(=O)N2CCC(Oc3ccccc3)CC2)c(=O)[nH]1,Percent Effect,30 µM,12.56%
Cc1ccc(C(=O)N2CCOC3(CCCC3)C2)c(=O)[nH]1,Percent Effect,"30.3 µM, […]",4.345%
Cc1ccc(C(=O)N2CCC(Oc3ccc(C)c(C)c3)CC2)c(=O)[nH]1,Percent Effect,30 µM,57.43%
COc1ccc(OC2CCN(C(=O)c3ccc(C)[nH]c3=O)CC2)cc1,Percent Effect,30 µM,26.55%
COCCCC(=O)N1CCC(Nc2cccnn2)CC1,Percent Effect,30 µM,-18.1%
CNC(=O)[C@H]1CC[C@@H]2[C@@H](CCN2CCOCc2ccccc2)O1.O=C(O)C(F)(F)F,Percent Effect,"30.3 µM, […]",45.25%
Cc1cc(NC2CCc3nc(C(C)C)nn3C2)n2ncnc2n1 (stereo unspecified),Percent Effect,"30.3 µM, […]",-19.33%
CC[C@@H](C)[C@H](NC(=O)Cn1ccc2c(Cl)cccc21)C(=O)O,Percent Effect,"30.3 µM, […]",7.093%
Cc1nnc(C(C)N(C)Cc2c(C)nn(-c3ccccc3)c2C)o1 (stereo unspecified),Percent Effect,"30.3 µM, […]",15.94%
CCc1nnc(C(C)N(C)Cc2c(C)nn(-c3ccccc3)c2C)o1 (stereo unspecified),Percent Effect,"30.3 µM, […]",21.58%
Cc1nnc(C(C)N(C)Cc2c(C)nn(-c3ccccc3C)c2C)o1 (stereo unspecified),Percent Effect,"30.3 µM, […]",60.72%
O=C(NCC1(O)CCC1)c1cccc(-n2cccn2)c1,Percent Effect,"30.3 µM, […]",0.6562%
O=C(CSC1=NS(=O)(=O)c2cc(F)ccc2N1)Nc1ccc(Cl)cc1,Percent Effect,"30.3 µM, […]",3.738%
O=C(CSC1=NS(=O)(=O)c2cc(F)ccc2N1)c1ccc(Cl)cc1,Percent Effect,"30 µM, 30.03 µM",37.27%
O=S1(=O)N=C(SCc2ccc(Cl)cc2)Nc2ccc(F)cc21,Percent Effect,"30 µM, 30.03 µM",63.48%
CC(C)(C)c1cn(CC2CCCN(c3cnc4ccccc4n3)C2)nn1 (stereo unspecified),Percent Effect,"30.3 µM, […]",23.01%
CCOC(=O)CN1CCC2(CC1)CC(=O)c1ccc3ccccc3c1O2,Percent Effect,"30.3 µM, […]",52.56%
CN(C)C(=O)CN1CCC2(CC1)CC(=O)c1ccc3ccccc3c1O2,Percent Effect,"30.3 µM, […]",36.93%
NC(=O)CN1CCC2(CC1)CC(=O)c1ccc3ccccc3c1O2,Percent Effect,"30.3 µM, […]",11.62%
Cc1nc(NC(=O)C2(C)CN(C)CCO2)sc1C.Cl (stereo unspecified),Percent Effect,"30.3 µM, […]",1.58%
Cc1nc(Nc2ncc(C)s2)cc(C2CCCN2)n1.Cl (stereo unspecified),Percent Effect,"30.3 µM, […]",56.27%
Cc1nc(Nc2nnc(C)s2)cc(C2CCCN2)n1.Cl (stereo unspecified),Percent Effect,"30.3 µM, […]",-1.301%
Cc1nc(Nc2nccs2)cc(C2CCCN2)n1.Cl (stereo unspecified),Percent Effect,"30.3 µM, […]",34.17%
COc1cc(/C=C/c2ncc(C(=O)O)s2)cc(Cl)c1OC,Percent Effect,30 µM,-16.83%
CCOc1c(Cl)cc(/C=C/c2ncc(C(=O)O)s2)cc1OC,Percent Effect,30 µM,26.63%
COc1cc(/C=C/c2ncc(C(=O)O)s2)cc(Cl)c1O,Percent Effect,"30 µM, 30.03 µM",50.87%
O=C1CNc2ncnc(Nc3cccc(Cn4cccn4)c3)c2N1,Percent Effect,"30.3 µM, […]",32.36%
O=C(Nc1ccccc1OCCc1ccccn1)N1CC[C@@H](O)C1,Percent Effect,"30.3 µM, […]",-41.47%
O=C(Nc1ccccc1OCCc1ccccn1)N1CCOCC1,Percent Effect,"30.3 µM, […]",51.44%
O=C(Nc1ccccc1OCCc1ccccn1)N1CCOCC(O)C1 (stereo unspecified),Percent Effect,"30.3 µM, […]",34.91%
O=C(O)C(F)(F)F.O=C1CC2(CCN(CC3CCOC3)CC2)c2ccccc2N1CC1CC1 (stereo unspecified),Percent Effect,"30.3 µM, […]",8.748%
CC(C)CN1C(=O)C2(CCN(Cc3ccoc3)C2)c2ccccc21.O=C(O)C(F)(F)F (stereo unspecified),Percent Effect,"30.3 µM, […]",-1.91%
O=C(O)C(F)(F)F.O=C(O)C(F)(F)F.OCCN1CC2(CCN(CC3CC3)CC2)c2ccccc21,Percent Effect,"30.3 µM, […]",75.39%
CC(C)CN1C(=O)C2(CCN(CC3CCOCC3)C2)c2ccccc21.O=C(O)C(F)(F)F (stereo unspecified),Percent Effect,"30.3 µM, […]",64.12%
CC(C)CN1C(=O)C2(CCN(Cc3cccs3)C2)c2ccccc21.O=C(O)C(F)(F)F (stereo unspecified),Percent Effect,"30.3 µM, […]",1.991%
O=C(O)C(F)(F)F.c1cnc(N2CCC3(CC2)CN(CC2CC2)c2ccccc23)nc1,Percent Effect,"30 µM, 30.03 µM",24.73%
OC1(CN2CCCC2)COCCN(c2nccs2)C1 (stereo unspecified),Percent Effect,"30.3 µM, […]",-9.416%
COCC1CN(S(=O)(=O)N(C)C)Cc2cnn(CC3CCCC3)c21.O=C(O)C(F)(F)F (stereo unspecified),Percent Effect,"30.3 µM, […]",-10.54%
Cc1ccc(F)c(NC(=O)CCC(=O)N(C)Cc2cc(C3CC3)[nH]n2)c1,Percent Effect,"30.3 µM, […]",5.303%
COc1ccccc1CC(=O)NC(CC(=O)O)c1ccc(C)cc1 (stereo unspecified),Percent Effect,"30.3 µM, […]",-0.7929%
COc1ccccc1Oc1ncccc1CNC(=O)CN1CCCC1=O,Percent Effect,"30.3 µM, […]",15.35%
Cc1cc(NC(=O)NCc2cccnc2OC(C)C)no1,Percent Effect,"30.3 µM, […]",23.81%
O=C(O)C(F)(F)F.O=C(O)C(F)(F)F.c1ccc(CN2CCc3nnc(CN4CCCCC4)n3CC2)nc1,Percent Effect,"30 µM, 30.03 µM",-31.83%
N[C@H]1CN(Cc2cnc(N3CCCC3)nc2)C[C@@H]1C1CC1,Percent Effect,"30.3 µM, […]",17.06%
CC(C)Oc1cc(N2C[C@H](C3CC3)[C@@H](N)C2)nc(N)n1,Percent Effect,"30.3 µM, […]",15.53%
CNc1cc(C)nc(N2C[C@H](C3CC3)[C@@H](N)C2)n1,Percent Effect,"30.3 µM, […]",66.39%
Cc1cc(N2C[C@H](C3CC3)[C@@H](N)C2)nc(N2CCCCC2)n1,Percent Effect,"30.3 µM, […]",55.81%
CNc1cc(C)nc(N2C[C@@H](C(=O)O)[C@H](C3CC3)C2)n1,Percent Effect,"30.3 µM, […]",1.34%
CCc1cc(N2C[C@H](C3CC3)[C@@H](N)C2)nc(N2CCOCC2)n1,Percent Effect,"30.3 µM, […]",29.17%
CCc1cc(N2C[C@H](C3CC3)[C@@H](N)C2)nc(N2CCCC2)n1,Percent Effect,"30.3 µM, […]",72.46%
CNc1cc(C)nc(N2C[C@H](NC(=O)C3CCOCC3)[C@@H](C3CC3)C2)n1,Percent Effect,"30.3 µM, […]",-19.84%
Cc1cc(C)nc(N2CCC(OCCN3CCCCC3)C2)n1 (stereo unspecified),Percent Effect,"30.3 µM, […]",-14.11%
Nc1cc2c(nn1)CCN(C(=O)c1ccc(-c3ccco3)[nH]c1=O)C2,Percent Effect,"30.3 µM, […]",9.211%
O=c1cc(C2CCNCC2)nc(CCCc2ccccc2)[nH]1,Percent Effect,"30.3 µM, […]",27.29%
Cc1cc(NC(=O)CN2CCn3c(nnc3C(C)C)C2)n(C)n1,Percent Effect,30 µM,-15.63%
Cc1nsc(N2CCCN(C(=O)NCc3cc(C)on3)CC2)n1,Percent Effect,"30.3 µM, […]",8.411%
CN(CCNc1ncc2c(n1)CCN2c1ccccc1)S(C)(=O)=O,Percent Effect,"30.3 µM, […]",14.06%
